RGS12 GoLoco inh-1 – inhibitors of human Gai1-RGS12 GoLoco interaction (red fluorophore); P63096; Potency, µM (titrated, usually from 61.6 µM), without a hit: at the top dose activity, negative = inhibition, actives largely listed as inhibitors; Gai1:RGS12 GoLoco peptide FP, rhodamine, 10 min; actives 0.44% (n = 230,000); active = well fitted inhibition curve with a large enough effect, not every such curve was filed as active; inactive = no such curve, though single readings can be large or run the other way; note: potency is the fitted concentration of half-maximal effect; % is set by controls: 0 for no effect and ±100 for the full control effect; nearly all actives have a fitted effect of over 30% in size
Target sequence (P63096 whole entry, looked up): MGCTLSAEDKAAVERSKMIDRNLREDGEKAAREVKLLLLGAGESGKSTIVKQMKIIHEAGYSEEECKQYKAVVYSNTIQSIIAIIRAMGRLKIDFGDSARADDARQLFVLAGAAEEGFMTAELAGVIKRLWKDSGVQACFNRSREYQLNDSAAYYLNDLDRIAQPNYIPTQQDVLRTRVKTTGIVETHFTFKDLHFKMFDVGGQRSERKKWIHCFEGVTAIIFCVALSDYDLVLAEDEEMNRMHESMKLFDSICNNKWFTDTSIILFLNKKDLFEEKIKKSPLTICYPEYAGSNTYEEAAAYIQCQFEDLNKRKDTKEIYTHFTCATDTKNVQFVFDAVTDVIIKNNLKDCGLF
Menin MLL FP FL – inhibitors of human menin-MLL interaction, wild-type MLL peptide. Fluorescence polarization, fluorescein-MLL peptide displacement from menin. FP activity change, % at 61.4 µM. 290,000 tested, under 10 active; active = well fitted curve in the direction sought with a large enough effect in the polarisation, not every such curve was filed as active; inconclusive = small, poorly fitted or top-dose-only effect, or effect the other way, or a change in a side signal; inactive = no such curve, though single readings can be large or run the other way; the % refers to the polarisation; note: % of control where 0% means no effect
Menin-MLL TR inh – inhibitors of human menin-MLL interaction, mutant MLL peptide; Menin + Texas Red MLL mutant peptide, fluorescence polarization; Potency, µM (top dose mostly 61.6 µM), without a hit: at the highest dose FP activity change, negative = inhibition, actives largely listed as inhibitors; actives 0.23% (n = 270,000); AID 1768; O00255; active = well fitted inhibition curve with a large enough effect in the polarisation, with a control signal flat, not every such curve was filed as active; inconclusive = small, poorly fitted or top-dose-only effect, or effect the other way, or a change in a side signal; inactive = no such curve, though single readings can be large or run the other way; the % refers to the polarisation; note: potency is the fitted concentration of half-maximal effect; % of control where 0% means no effect
MLL CXXC-DNA inh – blocks binding of human MLL CXXC domain to DNA | Q03164 | MLL-CXXC / FITC-HOXA9 DNA fluorescence polarization | Potency, µM (highest dose often 115 µM), for inactives: at the top dose activity change, negative = inhibition, actives largely listed as inhibitors | actives 0.037% (n = 290,000) | AID 2662; active = well fitted inhibition curve with a large enough effect in the polarisation, with a control signal flat, not every such curve was filed as active; inconclusive = small, poorly fitted or top-dose-only effect, or effect the other way, or a change in a side signal; inactive = no such curve, though single readings can be large or run the other way; the % refers to the polarisation; note: potency is the fitted concentration of half-maximal effect
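Purified MLL-CXXC (added from a 7 uM solution) was preincubated 5 min at ambient with pinned compounds in 50 mM Tris-HCl pH 7.5, 50 mM NaCl, 1 mM DTT, 0.05% BSA. Fluorescein-labeled HOX-A9 DNA (50 nM solution) followed, 30 min, then polarization read.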
RGS12 GoLoco inh-2 – RGS12 (human) GoLoco motif inhibition, red FP; shares compounds with RGS12 GoLoco inh-1; Gai1/rhodamine-RGS12 GoLoco peptide fluorescence polarization; Potency, µM (doses to about 57.1 µM), inactives show at the highest dose activity, negative = inhibition, most hits filed as inhibitors; actives 50% (n = 110)
MLL CXXC Fl – inhibitors of human MLL CXXC domain-DNA interaction. shares compounds with MLL CXXC-DNA inh. MLL CXXC-DNA binding, fluorescein FP. Potency, µM (titrated, usually from 345 µM), without a hit: at the top dose activity change, negative = inhibition, usual class: inhibitors. actives 70% (n = 200). AID 624160; note: potency is the fitted concentration of half-maximal effect; nearly all actives have a fitted effect of over 80% in size
MLL CXXC FP-TR – MLL CXXC-DNA interaction inhibition, Texas Red FP. AID 624161. MLL CXXC-DNA binding, Texas Red fluorescence polarization. actives 40% (n = 200). Potency, µM (doses to about 345 µM), for inactives: at the highest dose activity change, negative = inhibition, actives largely listed as inhibitors. shares compounds with MLL CXXC-DNA inh; note: potency is the fitted concentration of half-maximal effect; % is set by controls: 0 for no effect and ±100 for the full control effect; nearly all actives have a fitted effect of over 75% in size
MLL CXXC TRF – MLL CXXC-DNA interaction inhibition, HTRF readout; shares compounds with MLL CXXC-DNA inh; MLL CXXC-DNA binding, HTRF, biochemical; Potency, µM (highest dose often 172 µM), for inactives: at the highest dose activity change, negative = inhibition, most hits filed as inhibitors; actives 30% (n = 210); note: % is set by controls: 0 for no effect and ±100 for the full control effect; nearly all actives have a fitted effect of over 80% in size
The depositor's hits bear a star; ? = inconclusive; / = no result shown; ! = not confirmed by another sample; [ ] = remark or other dose. Many of the other results were omitted from the sample, so hits are more common in it than they were. Unless noted, calls come from the whole dose curve; as a rule, active = well fitted inhibition curve with a large enough effect; inconclusive = small, poorly fitted or top-dose-only effect; inactive = no such curve, though single readings can be large or run the other way.

SMILES	RGS12 GoLoco inh-1	Menin MLL FP FL	Menin-MLL TR inh	MLL CXXC-DNA inh	RGS12 GoLoco inh-2	others
C[C@H]1CC[C@H]2C(=O)N3[C@H](c4ccc(Br)cc4)[C@@H](C)CC[C@H]3C(=O)N2[C@@H]1c1ccc(Br)cc1	/	-1[11.7 µM]	1%[11.7 µM]	/	/
CC(=O)OC[C@@H]1O[C@H](CCO/N=C(\C)CCC(=O)OC[C@@H]2O[C@H](C#Cc3ccccc3)C=C[C@@H]2Oc2ccc(C)cc2)C=C[C@@H]1OC(C)=O	/	5[11.7 µM]	-13%[11.7 µM]	/	/
O=C1c2ccccc2C(=O)c2c(Nc3ccc(CCO)cc3)ccc(O)c21	6%	-26	?	-3%	/
Cc1[nH]c2ccccc2c1C(=O)CN1C(=O)C(=O)N(C2CCCC2)C1=O	9%	0	-5%	-1%	/
CCCCn1c(=O)[nH]c2nc3cc(NC(C)=O)ccc3nc2c1=O	10%	?	/	0%	77%
O=C1/C(=N\S(=O)(=O)c2cccs2)C([n+]2cccc(Cc3ccccc3)c2)=C([O-])c2ccccc21	-129%	?	/	25µM*	/	MLL CXXC Fl=142µM*;MLL CXXC FP-TR=?;MLL CXXC TRF=69%
CCn1cc([N+](=O)[O-])c(C(=O)N2N=C(c3ccc(Cl)c(Cl)c3)CC2c2ccccc2O)n1 (configuration not stated)	9%	-2	0%	-9%	/
Cc1cc(C)c2c(=O)n(CC(=O)Nc3ccc(Br)c(C)c3)sc2n1	-26%	1	/	3%	-14%
C=CCc1cc(/C=N\NC(=O)CSc2nnc(CCCc3ccc(OC)c(C)c3)o2)cc(OC)c1O	14µM*	0	-20%	4%	?
CC(C)(C(O)c1ccc([N+](=O)[O-])cc1)[N+](=O)[O-] (configuration not stated)	1%	-2	2%	/	/
O=C(CSc1nnc(-c2ccccc2)n1-c1ccccc1)NCc1ccco1	-7%	0	?	3%	7%
CC1=C(c2ccc(NN=C(C#N)C#N)cc2)NNC(=O)C1	/	4	36%	-3%	/
C/C(N=NC(=[SH+])SCc1ccccc1)=C1\C=CC=CN1.[Cl][Cu]	-32%[14.2 µM]	/	/	/	/
O=C(Nc1cccc(Nc2cc(Nc3cccc(C(F)(F)F)c3)ncn2)c1)C1CC1	/	/	/	/	6%
COc1ccc(OC)c(CCNC(=O)Cn2sc3nc(C)cc(C)c3c2=O)c1	11µM*	3	-18%	1%	4µM*
CC(=O)c1coc2c1cc(O)c1ccccc12	11%	3	2%	-7%	/
C=C1CC2C(=O)N(Cc3ccccc3)C(C(=O)O)C1N2C(=O)OC(C)(C)C (configuration not stated)	/	-1	-8%	/	/
COc1cccc2c1C(=O)c1c(O)c3c(c(O)c1C2=O)C[C@@](O)(C(C)=O)C[C@@H]3O[C@H]1C[C@H](N)[C@H](O)[C@H](C)O1	1.6µM*	?	?	10µM*	/	MLL CXXC Fl=5.6µM*;MLL CXXC FP-TR=11µM*;MLL CXXC TRF=376%
COc1cc(/C=C2/C(=O)NN(c3ccc(C)c(Cl)c3)C2=O)cc([N+](=O)[O-])c1O	/	1	?	?	/	MLL CXXC Fl=80µM*;MLL CXXC FP-TR=113µM*;MLL CXXC TRF=33%
Cc1cc2nc3c(=O)[nH]c(=O)nc-3n(CC(O)C(O)C(O)CO)c2cc1C (configuration not stated)	14µM*	?	-2%	/	/
COCCn1c(=O)c(-c2cccs2)nc2cnc(N3CCOCC3)nc21	1%	?	-22%	/	/
NC(=O)C[n+]1cccc2ccccc21	11µM*	?	19%	4%	/
Cc1ccc(SCC(c2ccccc2)N2CCN(CCc3ccccc3)CCC2=O)cc1 (configuration not stated)	/	9	?	/	/
C[N+]1(CC(=O)OC2CCCCCCCCCCC2)CCCC1	-36%	-3	-9%	17%	/
COc1ccc(OC2C=CC(C#Cc3ccc(F)cc3F)OC2CO)cc1 (configuration not stated)	/	-1[11.7 µM]	-16%[11.7 µM]	/	/
SMILES	RGS12 GoLoco inh-1	Menin MLL FP FL	Menin-MLL TR inh	MLL CXXC-DNA inh	RGS12 GoLoco inh-2	others
O=C(O)c1ccc(COc2ccccc2C=C2C(=O)c3ccccc3C2=O)cc1	4%	4	27%	18µM*	/	MLL CXXC Fl=18µM*;MLL CXXC FP-TR=56µM*;MLL CXXC TRF=77µM*
O=c1c(O)cccc2cc(O)c(O)c(O)c12	4µM*!	-3	?	?	/
COc1cc(/C=C(\C#N)C(=O)Nc2ccc(C(=O)O)cc2)ccc1OC(=O)c1cccc(F)c1	/	?	28%	?	/	MLL CXXC Fl=3%;MLL CXXC FP-TR=37%;MLL CXXC TRF=-48%
O=C1c2cccc3c(O)ccc(c23)C(=O)N1Cc1ccco1	11µM*	?	0%	?	10µM*
O=C1NN(c2ccccc2)C(=O)/C1=C\c1ccc2c(c1)OCO2	/	2	9%	?	/	MLL CXXC Fl=28µM*;MLL CXXC FP-TR=?;MLL CXXC TRF=0%
COC(=O)C1=C(C)N(Cc2ccccc2)[C@]23O[C@](C(=O)OC)(C(=O)N2C1c1ccccc1)C(C(=O)OC)=C3C(=O)OC (some centres not stated)	/	1[11.7 µM]	1%[11.7 µM]	/	/
CC(=O)[C@]1(O)Cc2c(O)c3c(c(O)c2[C@@H](O[C@H]2C[C@H](N)[C@H](O)[C@H](C)O2)C1)C(=O)c1c(O)cccc1C3=O	0.79µM*	?	?	?	/	MLL CXXC Fl=6.3µM*;MLL CXXC FP-TR=22µM*;MLL CXXC TRF=255%
NC(C(=O)O)C(O)c1ccc(O)c(O)c1 (configuration not stated)	2%	-1	-2%	-14%	/
O=C(O)c1cccc(-n2cccc2C=C2C(=O)c3ccccc3C2=O)c1	20%	8	?	?	/	MLL CXXC Fl=179µM*;MLL CXXC FP-TR=?;MLL CXXC TRF=25%
CCOC(=O)/C=C(\C)Sc1cc(O)c2ccccc2c1O	-35%	-7	/	32µM*	/	MLL CXXC Fl=?;MLL CXXC FP-TR=?;MLL CXXC TRF=19µM*
CC(=O)[C@]1(O)Cc2c(O)c3c(c(O)c2[C@@H](O[C@H]2C[C@H](N)[C@H](O)[C@H](C)O2)C1)C(=O)c1ccccc1C3=O	1.6µM*	?	?	?	/	MLL CXXC Fl=2µM*;MLL CXXC FP-TR=100µM*;MLL CXXC TRF=117%
CCc1ccc(-c2cc(C(=O)N/N=C/c3c[nH]c4ccccc34)[nH]n2)cc1	7%	-2	?	17%	/
O=c1cc(-c2ccccc2)oc2cc(O)c(O)c(O)c12	-4%	3	?	/	/
COc1ccc2c(c1)O[C@@H](c1ccc3c(c1)OCO3)[C@H](OC(=O)N[C@H](C)C1CCCCC1)C2=O	32µM*	-4	3%	/	/
